D2 PAM-1: human D2 receptor positive allosteric modulation; DiscoveRx D2 beta-arrestin cells, luminescence, 90 min; 100% = 57 uM dopamine signal; potentiation, % (concentration not given with the values); P14416; AID 624464; 360,000 tested, 0.23% active; in the data active means potentiation above about 50%; inconclusive means mostly about 30% to 49%
Target sequence (P14416 whole entry, looked up): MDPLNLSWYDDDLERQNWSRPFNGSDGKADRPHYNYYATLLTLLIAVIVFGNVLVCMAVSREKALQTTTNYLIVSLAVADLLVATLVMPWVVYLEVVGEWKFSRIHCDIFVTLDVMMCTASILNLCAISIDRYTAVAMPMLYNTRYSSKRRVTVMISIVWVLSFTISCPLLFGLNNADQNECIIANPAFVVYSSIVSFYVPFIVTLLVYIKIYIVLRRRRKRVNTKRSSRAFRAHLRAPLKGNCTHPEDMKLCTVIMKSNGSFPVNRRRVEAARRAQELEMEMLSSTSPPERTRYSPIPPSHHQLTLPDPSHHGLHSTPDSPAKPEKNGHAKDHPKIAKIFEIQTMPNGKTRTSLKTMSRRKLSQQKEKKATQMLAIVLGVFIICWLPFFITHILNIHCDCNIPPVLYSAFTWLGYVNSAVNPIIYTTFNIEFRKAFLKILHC
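PathHunter D2 cells, attached overnight at 37 deg C, received compound in DMSO plus dopamine at EC20 (50 nM final) for 90 min at 37 deg C. Beta-arrestin recruitment was read as luminescence after 1 h with detection reagent at ambient temperature.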
D2 ag-1: activates the human D2 dopamine receptor. P14416. HEK293 T-REx D2 cells, calcium flux agonist mode. activation, % at 2 µM. 340,000 tested, 0.53% active;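 active means activation over 3 SD above normal in the single-dose calcium agonist read, cut at about 30% in these data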; further: 0% is about no effect
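Tetracycline-induced HEK293 T-REx cells with force-coupled D2 receptor, plated overnight at 30 C, loaded with no-wash calcium dye. After a 10 s baseline, compound was pin-added and calcium flux read kinetically for 180 s; calcium rises flagged agonists.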
D2 ag-2: activates the human D2 dopamine receptor; 360,000 tested, 0.084% active; P14416; DiscoveRx PathHunter D2 beta-arrestin, luminescence, 90 min; 100% = 57 uM dopamine signal; activation, % (concentration not given with the values); in the data active means activation above about 40%; inconclusive means between about 15% and that limit
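DiscoveRx PathHunter D2 beta-arrestin cells (2,100/well) attached overnight, then compound-stimulated 90 min at 37 C in HBSS/10 mM HEPES/0.1% Tween-20 buffer; beta-galactosidase complementation read by luminescence after 1 h at ambient temperature. Dopamine 57 uM final (EC100) as control.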
D2 antag: antagonists of human D2 dopamine receptor. 340,000 tested, 2% active. P14416. inhibition, % at 10 µM. HEK293 TREx D2 cells, calcium flux, dopamine EC80; in the data active means inhibition above about 30%; inactive means below that, where a call was filed; further: 0% is about no effect
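Measurement of antagonist activity uses fluorescent calcium dye in inducible HEK293 T-REx D2 cells: 10 s baseline, compound addition with 180 s read, EC80 dopamine addition with a further 180 s read.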
D2 PAM-2: positively modulates the human D2 dopamine receptor allosterically; potentiation, % at 10 µM; HEK293 T-REx D2, calcium flux, EC20 dopamine potentiation; 340,000 tested, 0.34% active; P14416;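 active means potentiation over 3 SD above the plate norm, cut at about 30% in these data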; further: 0% is about no effect
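Tetracycline-induced HEK293 T-REx cells force-coupled to calcium signalling expressed D2; compounds were pin-added after a 10 s baseline, read kinetically 180 s, then an EC20 dopamine challenge followed with a further 180 s calcium read.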
D3 arrestin ag: D3 receptor agonism confirmed, beta-arrestin readout | shares compounds with D2 ag-1 | DiscoveRx D3 beta-arrestin cells, luminescence, 90 min | Potency, µM (series often up to 76.9 µM), for inactives: at the top dose activation, hits mostly activators | 2,300 tested, 4% active;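 further: potency means the concentration at half of the fitted maximal effect; 100% = dopamine control response; nearly all actives have a fitted effect of over 70% in size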
D2 ag-3: D2 receptor agonism, beta-arrestin counterscreen; shares compounds with D2 ag-1; DiscoveRx PathHunter D2 beta-arrestin, luminescence, 90 min; response scale: percent relative to full dopamine signal; Potency, µM (top dose mostly 76.9 µM), for the others: at the top dose activation, hits mostly activators; 2,300 tested, 5.9% active; AID 720507; further: potency means the concentration at half of the fitted maximal effect; % of control where 0% means no effect; nearly all actives have a fitted effect of over 70% in size
* marks the source's active call; other numbers are inactive results. An excerpt weighted towards active compounds, which were near 2.4% of everything screened. Unless noted, the call rests on the fitted dose curve; in most records, active means well fitted activation curve with a large enough effect; inconclusive means small, poorly fitted or top-dose-only effect; inactive means flat fitted curve, though single readings scatter.

How did Cc1cc(C)cc(OCC(O)CN2CCN(C(=O)c3ccco3)CC2)c1 (stereo not given) do in these assays?
D2 PAM-1: -17.3; D2 ag-1: 61.4*; D2 ag-2: 10.2; D2 antag: 34.6*; D2 PAM-2: -26.8; D3 arrestin ag: 21.0%; D2 ag-3: 20.0%

How did COc1ccc(S(=O)(=O)c2cn(CC(=O)Nc3ccccc3)c3ccc(Cl)cc3c2=O)cc1 do in these assays?
D2 ag-1: 0.2; D2 PAM-2: -24.8

How did Cc1ccsc1CCN1C(=O)N(c2ccccc2)C(=O)C1CC(=O)Nc1ccc(Cl)cc1 (stereo not given) do in these assays?
D2 ag-1: 0.9; D2 PAM-2: -12.6

What do the screens show for `COc1ccc2nc3sc(C(=O)NCCN4CCc5ccccc5C4)cc3cc2c1`?
D2 PAM-1: -18.5; D2 ag-1: 65.8*; D2 ag-2: inconclusive; D2 antag: 53.5*; D2 PAM-2: -34.2; D3 arrestin ag: 23.1%; D2 ag-3: inconclusive

Results for Cc1ccc(NC(=O)C2CCN(S(=O)(=O)c3cccc4nonc34)CC2)cc1 ?
D2 PAM-1: 1.9; D2 ag-2: 5.1; D2 PAM-2: -5.7

What do the screens show for `CCOC(=O)Cc1csc(NC(=O)c2csc(C)c2)n1`?
D2 PAM-1: -7.8; D2 ag-1: 61.4*; D2 ag-2: -2.0; D2 antag: -16.2; D2 PAM-2: -18.2; D3 arrestin ag: 2.0%; D2 ag-3: 4.8%

Results for O=C(NCCCN1CCOCC1)C1CCN(S(=O)(=O)c2ccccc2)CC1 ?
D2 PAM-1: -12.8; D2 ag-1: 0.3; D2 ag-2: -1.9; D2 antag: -9.0; D2 PAM-2: 8.9

How did CCc1ccc2c(CN3CCC(C(=O)OC)CC3)cc(=O)oc2c1 do in these assays?
D2 PAM-1: 21.3; D2 ag-1: 105.7*; D2 ag-2: 66.5*; D2 antag: 105.8*; D2 PAM-2: -41.8; D3 arrestin ag: 3.98µM*; D2 ag-3: 8.91µM*

What do the screens show for `Cc1nc2c(ncn2-c2ccccc2)c(=O)n1NC(=O)CN1CCCCC1`?
D2 PAM-1: -3.7; D2 ag-1: 0.4; D2 ag-2: -3.0; D2 antag: -10.6; D2 PAM-2: -3.6

How did NC(=O)CC(NC(=O)Cc1ccc(Br)cc1)c1ccc(N2CCN(c3ccccc3)CC2)c([N+](=O)[O-])c1 (stereo not given) do in these assays?
D2 PAM-1: 1.2; D2 ag-1: 0.8; D2 ag-2: -0.5; D2 antag: -6.8; D2 PAM-2: 0.4

What do the screens show for `COc1ccc(CN2C(=O)C(C)N(C(=O)c3c(F)cccc3F)c3ccccc32)cc1` (stereo not given)?
D2 PAM-1: -6.2; D2 ag-1: 0.0; D2 ag-2: -1.2; D2 antag: 22.9; D2 PAM-2: 2.3; D3 arrestin ag: 6.8%; D2 ag-3: -3.8%

What do the screens show for `CCS(=O)(=O)N1CCc2cc(C(=O)Nc3cc(Cl)ccc3C)ccc21`?
D2 ag-1: 4.5; D2 PAM-2: -9.5

What do the screens show for `O=C1C(Nc2ccccc2)=C/C(=N/S(=O)(=O)c2cccs2)c2ccccc21`?
D2 PAM-1: -1.7; D2 ag-1: -2.1; D2 ag-2: -4.5; D2 antag: 0.1; D2 PAM-2: 6.8

What do the screens show for `CCOC(=O)Cc1csc(NC(=O)CN2CCN(c3ccccc3)CC2)n1`?
D2 PAM-1: 5.7; D2 ag-1: 5.3; D2 ag-2: 5.6; D2 antag: 14.6; D2 PAM-2: 9.0; D3 arrestin ag: 10.5%; D2 ag-3: 26.0%

Results for CC(NC(=O)CN1CCN(c2ncccn2)CC1)c1ccc(F)cc1 (stereo not given) ?
D2 PAM-1: -31.8; D2 ag-1: 60.1*; D2 ag-2: 7.6; D2 antag: 15.6; D2 PAM-2: -16.4; D3 arrestin ag: 10.6%; D2 ag-3: 18.6%

Results for CCN(CC)CCCN=C1N[C@@H](c2ccccc2)C(C(=O)OC)=C(C)N1CC ?
D2 PAM-1: -6.1; D2 ag-1: 76.7*; D2 ag-2: -1.7; D2 antag: 12.2; D2 PAM-2: -25.3; D3 arrestin ag: -2.8%; D2 ag-3: -2.9%

What do the screens show for `Cc1coc(C)c1C(=O)Nc1ccc2ccccc2c1`?
D2 PAM-1: -10.2; D2 ag-1: -0.4; D2 ag-2: -1.6; D2 antag: 4.3; D2 PAM-2: 2.5; D3 arrestin ag: -6.8%; D2 ag-3: -2.3%

What do the screens show for `CC1=Nc2cc(C(=O)NCc3ccccc3Cl)ccc2Sc2c(C)ccc(C)c21`?
D2 ag-1: 2.0; D2 PAM-2: 8.2

Results for COc1ccc(N2CCN(C(=O)CSc3nnc4n3C(C)(C)Cc3ccccc3-4)CC2)cc1 ?
D2 PAM-1: -0.2; D2 ag-1: -0.6; D2 ag-2: -1.7; D2 antag: -6.0; D2 PAM-2: 18.6

How did COc1ccc(C2C(C(=O)Nc3ccc(C)cc3C)=C(C)Nc3nc(SCc4cccc(C)c4)nn32)c(OC)c1 (stereo not given) do in these assays?
D2 ag-1: 0.8; D2 PAM-2: -1.1

From PubChem BioAssay
